According to the OligoGym collection:

target: VAMP1; assay: pooled miR-30 sensor sort-seq; sequence = guide strand; details: shRNA
Further: reference of the scale not given here.

Row | Sequence | sensor-assay potency score (higher = more potent)
1 | TATGATGTCCACCACCTCCTCC | -0.679
2 | TAGTCGTCTGTTACTGGTCATG | -1.49
3 | AGCATGATCATCATCTTGCAGT | -1.92
4 | ATGATCATCATCTTGCAGTTTT | -0.861
5 | TAGCTTGGCAGCACTGCTCTCA | -0.655
6 | TTACTGGTCATGTTAGGAGGAG | -0.535
7 | TTGACTGCAAAGTCCCAGGGTT | 0.215
8 | TGCTGTAGTCGTCTGTTACTGG | -0.0703
9 | TTTAGCTTGGCAGCACTGCTCT | -0.465
10 | ATAACTACCACGATGATGGCAC | 0.289
11 | TTTTGTTGCACATTTGCTCATG | -0.374
12 | TTTGGTGGAAGTACAACTGTTG | 0.106

target: VAMP8; assay: as above; details: shRNA

Row | Sequence | sensor-assay potency score (higher = more potent)
13 | TAATATTCTTAACTCCCTCCAC | 0.103
14 | ATGATAAAAACAATCACGCAGA | -0.843
15 | TTTGCAGGTTCCGCACACGATC | -1.07
16 | AAGGACAATCATCTTCACGTTC | -0.269
17 | ATGTCGTCTTGAAGTGCTCAGA | -1.56
18 | ATCTTCACGTTCTTCCACCAGA | -1.17
19 | AGATCCTCTGTCTTGTTGCGGA | -1.4
20 | TCTTCCACCAGAATTTTCGAGC | -0.564
21 | TTTCGAGCCACCTTCTGCGATG | -0.89
22 | ATCATCTTCACGTTCTTCCACC | -0.825
23 | TTCTGGGTCATAATATTCTTAA | -1.25
